Hits are enriched below; roughly 3.7% of the tested compounds scored in any of these assays.
PfHsp90 set2: growth inhibition of PfHsp90-expressing yeast, primary screen, antimalarial PfHsp90 inhibitor project, S. cerevisiae, BacTiter-Glo luminescence, single point, set 2 | BacTiter-Glo ATP, 48 h; yeast lacking PDR1 and PDR3 efflux regulators | inhibition, % at 9.4 µM | actives 0.32% (n = 310,000) | AID 504621, 2011;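 active means every replicate shows inhibition above about 80%, whatever the replicate mean, limit read from the data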;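 further: 0% = DMSO neutral controls and 100% = 20 µM radicicol positive controls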
tim23-1 inh: growth inhibitors of tim23-1 mutant yeast, primary screen, luminescence, uHTS | S. cerevisiae tim23-1 growth, BacTiter-Glo luminescence, 24 h | inhibition, % at 20 µM | actives 1.3% (n = 330,000) | AID 463212, 2010;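 active means growth inhibition of the mutant yeast at or above 50%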;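 further: temperature-sensitive mutant grown at 25 °C; plate controls were DMSO-treated mutant yeast for no effect and medium wells lacking yeast for full effect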
tim10-1 inh: growth inhibitors of tim10-1 mutant yeast, primary screen, luminescence, uHTS; S. cerevisiae tim10-1 ts strain growth, BacTiter-Glo, 24 h; inhibition, % at 20 µM; actives 2.2% (n = 330,000);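 active means inhibition of at least 40%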;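 further: mutant grown at 25 °C; 0% = DMSO wells with yeast and 100% = wells holding no yeast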
TIM10 inh: growth inhibitors of isogenic TIM10 control yeast, primary screen, counter-screen for tim10-1 yeast inhibitor project, luminescence, uHTS; S. cerevisiae TIM10 strain growth, BacTiter-Glo luminescence, 24 h; inhibition, % at 10 µM; actives 1.4% (n = 330,000); AID 463195, 2010;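 active means inhibition of 40% or more at the single tested concentration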;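 further: wild-type TIM10 isogenic control strain grown at permissive 25 °C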
NLRP3 yeast inh: NALP3 inflammasome inhibitors in reconstituted yeast, primary screen, luminescence, uHTS | Yeast reconstituted NLRP3/ASC/caspase-1, beta-gal luminescence, 24 h | inhibition, % at 10 µM | actives 0.39% (n = 330,000);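 active means inhibition of 50% or more; inactive means inhibition below 50%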;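 further: plate controls were induced DMSO wells for no effect and uninduced yeast grown without galactose for full effect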
tim23-1 confirm: tim23-1 mutant yeast growth inhibitors, confirmation, luminescence, single concentration; shares compounds with tim23-1 inh; S. cerevisiae tim23-1 growth, BacTiter-Glo luminescence, 24 h; inhibition, % at 20 µM; actives 83% (n = 4,400);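 active means inhibition above about 39% in either of two replicate wells at 20 µM, limit read from the data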;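 further: temperature-sensitive tim23-1 mutant grown at 25 °C; 0% = DMSO wells with yeast and 100% = medium wells without yeast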
Numbers without * were called inactive; ? = inconclusive; . = no result given; + = active, no number.

SMILES | PfHsp90 set2 | tim23-1 inh | tim10-1 inh | TIM10 inh | NLRP3 yeast inh | tim23-1 confirm
CCOC(=O)c1c(C)[nH]c(C)c1S(=O)(=O)N(C)CC(=O)Nc1ccccc1F | 6 | -2 | 2 | 4 | 16 | .
COc1ccc(S(=O)(=O)Nc2ccc3c(c2)CC(=O)N([C@@H](C)CO)C[C@H](C)[C@@H](CN(C)S(=O)(=O)c2ccc(F)cc2)O3)cc1 | -21 | -1 | -4 | -1 | 8 | .
CCCOc1ncnc2c1[nH]c1ccc(OC)cc12 | 3 | 6 | 4 | 9 | 32 | .
Cc1ccc(C)c(C(=O)COC(=O)c2n[nH]c3ccccc23)c1 | -3 | 58* | 23 | 36 | 8 | 49*
COc1cc2c(c(OC)c1OC)C(c1ccccc1C)CC(=O)O2 (stereo not drawn) | 5 | 55* | 3 | 5 | . | 21
O=C(NCCSc1ccccc1)c1ccc(Br)cc1 | 23 | -6 | -25 | -34 | 45 | .
CCCCN(C(=O)c1ccc(C)cc1)c1c(N)n(CCC)c(=O)[nH]c1=O | -2 | 53* | 15 | 23 | 11 | 54*
CC(C)c1ccc(NC(=S)NNC(=O)c2cccnc2)cc1 | 1 | 11 | 8 | 22 | 32 | .
Cc1c(C(=O)N2CCN(C(=O)c3ccco3)CC2)sc2nc(-c3ccc(F)cc3)cn12 | 11 | 13 | 16 | 5 | 9 | .
O=C(Nc1cccc(N=Cc2cc(Cl)cc(Br)c2O)c1)c1ccco1 | 43 | 78* | 20 | 12 | 4 | 90*
O=C(O)/C=C\c1cn(-c2ccccc2)nc1-c1cc2ccccc2o1 | ? | 38 | 27 | 3 | 12 | .
CC1(C)C(=O)C=CC(=O)C(C)(C)C(=O)C=CC(=O)C(C)(C)C2=CC=C(O2)C(C)(C)C(=O)C=CC1=O | 8 | . | . | . | . | .
Cc1cc(Oc2cccc3c2S(=O)(=O)N(C2CCCC2)CC(COCc2ccccc2)O3)cc(C)c1C (stereo not drawn) | 7 | . | . | . | . | .
CCCCN(CCO)c1ncnc2sc(-c3ccccc3)cc12 | -4 | 21 | -1 | -11 | 21 | .
C=CCn1c(SCc2cc(=O)n3ccsc3n2)nc2ccccc2c1=O | -63 | 51* | 11 | 5 | 9 | 56*
CCOc1ccc(NS(=O)(=O)c2ccc(C(=O)N(C)CC(=O)Nc3cccc(OC)c3)cc2)cc1 | 0 | . | . | . | . | .
Cc1ccccc1/C=N/n1c(C2CCCCC2)n[nH]c1=S | -23 | 40 | 27 | 26 | 17 | .
COc1ccc(NC(=S)N(CCN(C)C)C(C)c2ccco2)cc1Cl (stereo not drawn) | 9 | 9 | 16 | 11 | 9 | .
O=C(O)c1cccc(N2C(=O)CSC2=S)c1 | 7 | 10 | 13 | 14 | 11 | .
Cc1c(C(=O)O)c(C(=O)O)nc2ccc(N3CCOCC3)cc12 | . | -6 | -5 | 6 | 9 | .
Cc1ccc2[nH]cc(C(=O)CCl)c2c1 | -25 | 58* | 13 | 36 | 6 | 66*
CCCCNc1c(-c2ccc(OC)c(SC(C)CC)c2)nc2cnccn12 (stereo not drawn) | -3 | . | . | . | . | .
O=C(O)c1cccc(-c2ccc(/C=N/n3cnc4sc5c(c4c3=O)CCCC5)o2)c1 | . | 52* | 29 | 0 | 3 | 22
N#CCC(=O)Nc1ccc(C(=O)OCC(=O)N(C2CCCCC2)C2CCCCC2)cc1 | 24 | 37 | 37 | 18 | 8 | .
CC(NC(=O)COc1ccc(-c2nnco2)cc1)c1ccc(Cl)cc1Cl (stereo not drawn) | 4 | 33 | -15 | -8 | 21 | .
SMILES | PfHsp90 set2 | tim23-1 inh | tim10-1 inh | TIM10 inh | NLRP3 yeast inh | tim23-1 confirm
CC[n+]1c(/C=C/Nc2ccccc2)sc2ccccc21 | 12 | 0 | 19 | 2 | -1 | .
Cc1cc(NC(=O)Nc2ccccc2[N+](=O)[O-])n(C)n1 | -5 | -2 | -1 | 11 | -1 | .
O=C(N/N=C/c1cccc(F)c1)c1csc2c1CCCC2 | 1 | 63* | 30 | 25 | 17 | 62*
CN(Cc1ccc2nonc2c1)Cc1nc(CC2CC2)no1 | 1 | 6 | 6 | -7 | -9 | .
O=C1NN=C(c2ccc(Cl)cc2)CC1c1cccc(Br)c1 (stereo not drawn) | -26 | 53* | 36 | 12 | 10 | 59*
Cc1cccc(N=Nc2cnc(N)s2)c1 | 8 | 52* | 28 | 22 | 25 | 53*
C=CCOc1ccc(/C=C2\SC(=S)N(NS(=O)(=O)c3ccccc3)C2=O)cc1 | -18 | 60* | 19 | 26 | 11 | 56*
COc1cc(N=C2C(=O)N3c4c(cccc42)C(C)=CC3(C)C)cc(OC)c1 | -7 | 28 | 20 | 16 | 9 | .
O=C(C#Cc1ccccc1)Nc1cccc(F)c1 | -37 | 54* | 7 | 39 | 44 | 52*
CCCCC(=O)NC(c1ccc(N(CC)CC)cc1)c1ccc2cccnc2c1O (stereo not drawn) | 72 | 44 | -5 | -71 | 14 | .
Cc1cc2c3c(c1C)C1(C(=O)N3C(C)(C)CC2C)C(C#N)=C(N)Oc2cc(O)ccc21 (stereo not drawn) | 3 | 20 | 9 | -1 | 1 | .
COc1cccc(-c2csc(N3CCN(C(=S)Nc4ccccc4OC)CC3)n2)c1 | 16 | 22 | 34 | 14 | 5 | .
O=Cc1cn(-c2ccccc2)nc1-c1cccnc1 | 1 | 62* | 28 | 40 | 38 | 57*
COc1ccc(-c2cccc(NC(=O)c3cccs3)c2)nn1 | . | 62* | 10 | -10 | 8 | 56*
COC(=O)N/N=C/c1ccc(-c2cc(Cl)cc(Cl)c2)o1 | -43 | 57* | 34 | 35 | 22 | 62*
O=C1/C(=C/c2ccccc2Cl)SC(=S)N1CCCC(=O)N(CCO)c1ccccc1 | -9 | 56* | 33 | 22 | 7 | 48*
Cc1ccc(S(=O)(=O)n2nc(-c3ccco3)nc2N)cc1 | . | 11 | -5 | -11 | -5 | .
COc1cc2nc(C3CCC3)nc(N3CCN(c4ccccc4OC)CC3)c2cc1OC | 37 | 53* | 30 | 39 | 23 | 44*
CSc1ncccc1C(=O)OCC(=O)N1CCc2ccccc21 | 5 | -5 | -13 | -3 | 5 | .
CCSc1nnc(NC(=O)c2ccccc2)s1 | -18 | 30 | 1 | 4 | 43 | .
CCCCN(C(=O)c1ccc2c(c1)OCO2)c1c(N)n(CCCC)c(=O)[nH]c1=O | . | 52* | 19 | 10 | 20 | 53*

High-throughput results from PubChem.
